The whole screen tested about 5,500 compounds, of which about 2,000 (36%) were called active. About 18% were inconclusive and are not listed. Cut-off read from the data, not from the text of the source: active = normalized growth mostly below about 0.91 (no sharp cut-off); inconclusive = no clear call, values can overlap the other calls; inactive = mostly above about 0.92. The list shows a part of the results.
Test: chemical genetic growth profiling, strain panel (AID 1159580);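 note: tested at 20 µM; growth read once vehicle control cultures reached saturation at 30 °C; 1 = growth at the plate median or of vehicle wells; lower values mean less growth of the strain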
Conditions: S. cerevisiae deletion strains, growth OD
[1] = locus YDL101C, strain DUN1, hits give low values
[2] = locus YHR030C, strain SLT2, hits give low values

Measured: normalized growth

CC(C)(C)c1ccc(C(=O)N/N=C\c2cc(Cl)cc(Cl)c2O)cc1
active: locus YAL013W, strain DEP1, hits give low values 0.909 | locus YBR229C, strain ROT2, hits give low values 0.832 | locus YCL061C, strain MRC1, hits give low values 0.818 | [1] 0.852 | locus YEL061C, strain CIN8, hits give low values 0.624 | locus YGR078C, strain PAC10, hits give low values 0.847 | [2] 0.452 | locus YHR087W, strain rtc3, hits give low values 0.872 | locus YJR043C, strain POL32, hits give low values 0.876 | locus YKL190W, strain CNB1, hits give low values 0.316 | locus YLR039C, strain RIC1, hits give low values 0.165 | locus YLR085C, strain ARP6, hits give low values 0.285 | locus YLR262C, strain YPT6, hits give low values 0.182 | locus YML094W, strain GIM5, hits give low values 0.645 | locus YMR219W, strain ESC1, hits give low values 0.83 | locus YNL128W, strain TEP1, hits give low values 0.377 | locus YNL153C, strain GIM3, hits give low values 0.826 | locus YNL298W, strain CLA4 (second series), hits give low values 0.642 | locus YNR030W, strain Alg12, hits give low values 0.617 | locus YPL241C, strain CIN2, hits give low values 0.428
inactive: locus YDR150W, strain NUM1, hits give low values 1.19 | locus YJR075W, strain HOC1, hits give low values 0.996 | locus YLR058C, strain SHM2 (second series), hits give low values 0.97 | locus YMR263W, strain SAP30, hits give low values 0.893 | locus YNL322C, strain KRE1, hits give low values 0.998 | locus YPL055C, strain LGE1, hits give low values 0.858 | locus YPR135W, strain CTF4, hits give low values 0.69

O=C(N/N=C\c1cc(Cl)cc(Cl)c1O)c1ccccc1Oc1ccccc1
inactive: locus YAR019C, strain CDC15, hits give low values 0.965 | locus YBL105C, strain PKC1, hits give low values 0.967 | locus YBR135W, strain CKS1, hits give low values 0.981 | locus YBR136W, strain MEC1, hits give low values 0.964 | locus YBR160W, strain CDC28, hits give low values 0.974 | locus YDL017W, strain CDC7, hits give low values 0.975 | locus YDL028C, strain MPS1, hits give low values 0.963 | [1] 0.981 | locus YDL108W, strain KIN28, hits give low values 0.958 | locus YDL132W, strain cdc53, hits give low values 0.955 | locus YDL214C, strain PRR2, hits give low values 0.933 | locus YDR052C, strain DBF4, hits give low values 0.97 | locus YDR054C, strain cdc34, hits give low values 0.96 | locus YDR226W, strain ADK1, hits give low values 0.966 | locus YDR477W, strain SNF1, hits give low values 0.945 | locus YER123W, strain YCK3, hits give low values 0.882 | locus YER133W, strain GLC7, hits give low values 0.949 | locus YFL009W, strain cdc4, hits give low values 0.958 | locus YFL029C, strain CAK1, hits give low values 0.953 | locus YFR003C, strain YPI1, hits give low values 0.961 | locus YFR019W, strain FAB1, hits give low values 0.946 | locus YFR028C, strain CDC14, hits give low values 0.962 | locus YGR040W, strain KSS1, hits give low values 0.934 | locus YGR052W, strain FMP48, hits give low values 0.929 | locus YGR092W, strain DBF2, hits give low values 0.885 | [2] 0.855 | locus YHR079C, strain IRE1, hits give low values 0.917 | locus YHR082C, strain KSP1, hits give low values 0.916 | locus YHR205W, strain SCH9, hits give low values 0.844 | locus YIL147C, strain SLN1, hits give low values 0.967 | locus YJL095W, strain BCK1, hits give low values 0.871 | locus YJL128C, strain PBS2, hits give low values 0.921 | locus YJL157C, strain FAR1, hits give low values 0.939 | locus YJR016C, strain ILV3, hits give low values 0.974 | locus YJR066W, strain TOR1 (second series), hits give low values 0.939 | locus YJR066W, strain TOR1, hits give low values 0.933 | locus YKL048C, strain ELM1, hits give low values 0.895 | locus YKL067W, strain YNK1, hits give low values 0.901 | locus YKL101W, strain HSL1, hits give low values 0.89 | locus YKL193C, strain SDS22, hits give low values 0.965 | locus YKL203C, strain TOR2, hits give low values 0.969 | locus YLR133W, strain CKI1, hits give low values 0.926 | locus YLR403W, strain SFP1, hits give low values 0.925 | locus YML070W, strain DAK1, hits give low values 0.891 | locus YMR001C, strain CDC5, hits give low values 0.961 | locus YMR205C, strain PFK2 (second series), hits give low values 0.913 | locus YMR277W, strain FCP1, hits give low values 0.971 | locus YNL006W, strain LST8, hits give low values 0.982 | locus YNL020C, strain ARK1, hits give low values 0.906 | locus YNL161W, strain CBK1, hits give low values 0.971 | locus YNL183C, strain NPR1, hits give low values 0.88 | locus YNL207W, strain RIO2, hits give low values 0.945 | locus YNL222W, strain SSU72, hits give low values 0.971 | locus YNL307C, strain MCK1 (second series), hits give low values 0.906 | locus YOL078W, strain AVO1, hits give low values 0.975 | locus YOL136C, strain PFK27, hits give low values 0.913 | locus YOR061W, strain CKA2, hits give low values 0.905 | locus YOR119C, strain RIO1, hits give low values 0.922 | locus YOR231W, strain MKK1, hits give low values 0.91 | locus YOR329C, strain SCD5, hits give low values 0.976 | locus YPL031C, strain PHO85, hits give low values 0.938 | locus YPL153C, strain RAD53, hits give low values 0.924 | locus YPL204W, strain HRR25, hits give low values 0.919 | locus YPL209C, strain IPL1, hits give low values 0.982 | locus YPR025C, strain CCL1, hits give low values 0.966 | locus YPR106W, strain ISR1, hits give low values 0.968 | locus YPR111W, strain DBF20, hits give low values 0.952 | strain NNK1, hits give low values 0.959 | strain TSCII, hits give low values 0.967
active: locus YLR113W, strain HOG1, hits give low values 0.722 | locus YPL256C, strain CLN2, hits give low values 0.818
